Experimental data from the supplement of paper PMC11732987, “Enantioselective OTUD7B fragment discovery through chemoproteomics screening and high-throughput optimisation” (Communications Chemistry, 2025).

What was measured:
Experiment in all cases: log2 ratio of Biotin-Ahx-Ub-VS probe labelling (fragment/DMSO); higher = less target engagement (more negative = stronger competition), active = hit call of the paper (q ≤ 0.05, log2 ratio ≤ -1)
Conditions in all cases: compound concentration: 200 uM; treatment time: 3 h
USP19 = molecular target: T1, USP19 (UniProt O94966)
T1 sequence (whole entry): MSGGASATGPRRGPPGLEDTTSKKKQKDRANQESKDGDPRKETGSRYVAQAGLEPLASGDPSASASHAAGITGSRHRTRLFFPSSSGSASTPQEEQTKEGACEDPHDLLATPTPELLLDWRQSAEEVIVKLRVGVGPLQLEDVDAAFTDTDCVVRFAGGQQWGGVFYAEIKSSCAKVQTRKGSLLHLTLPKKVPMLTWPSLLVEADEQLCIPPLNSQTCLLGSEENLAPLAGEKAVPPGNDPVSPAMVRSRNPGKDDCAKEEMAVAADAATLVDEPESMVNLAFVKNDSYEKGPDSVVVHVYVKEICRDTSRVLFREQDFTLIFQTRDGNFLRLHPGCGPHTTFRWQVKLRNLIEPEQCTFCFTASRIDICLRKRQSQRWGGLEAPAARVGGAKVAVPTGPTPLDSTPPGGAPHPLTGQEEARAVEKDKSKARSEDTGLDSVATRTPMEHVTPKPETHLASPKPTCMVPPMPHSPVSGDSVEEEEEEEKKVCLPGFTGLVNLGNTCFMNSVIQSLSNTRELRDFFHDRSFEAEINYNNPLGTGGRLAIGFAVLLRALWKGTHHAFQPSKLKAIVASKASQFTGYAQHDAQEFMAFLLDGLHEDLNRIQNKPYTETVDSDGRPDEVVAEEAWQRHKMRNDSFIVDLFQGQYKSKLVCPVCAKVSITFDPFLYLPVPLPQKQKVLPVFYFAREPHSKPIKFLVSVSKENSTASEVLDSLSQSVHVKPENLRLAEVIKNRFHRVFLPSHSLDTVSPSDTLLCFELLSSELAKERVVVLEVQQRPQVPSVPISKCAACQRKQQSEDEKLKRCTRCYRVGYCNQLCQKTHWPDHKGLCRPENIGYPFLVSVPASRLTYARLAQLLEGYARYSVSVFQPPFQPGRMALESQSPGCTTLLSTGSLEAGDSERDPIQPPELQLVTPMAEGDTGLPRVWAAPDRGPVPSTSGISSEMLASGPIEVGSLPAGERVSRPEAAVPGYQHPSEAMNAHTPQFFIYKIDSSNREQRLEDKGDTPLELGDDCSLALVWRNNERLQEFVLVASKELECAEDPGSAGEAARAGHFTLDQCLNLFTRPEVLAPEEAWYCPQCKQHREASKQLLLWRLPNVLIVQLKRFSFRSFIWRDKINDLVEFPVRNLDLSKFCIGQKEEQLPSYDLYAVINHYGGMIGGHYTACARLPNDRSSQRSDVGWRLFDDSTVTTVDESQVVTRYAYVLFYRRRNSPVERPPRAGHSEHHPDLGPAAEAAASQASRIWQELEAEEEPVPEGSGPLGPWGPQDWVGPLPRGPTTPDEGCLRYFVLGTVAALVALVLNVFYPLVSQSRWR
Method in brief: (§1)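 Labelled DUBs from HEK293T lysate were NeutrAvidin-enriched, digested with LysC and trypsin, and run by diaPASEF LC-MS/MS. Before that, each 495 µg sample in Tris/CHAPS/IGEPAL buffer with protease inhibitors was treated in triplicate with fragment at 200 µM or vehicle for 3 h, then with Biotin-Ahx-Ub-VS at 0.5 µM final for 1 h. Values are average log2 ratios of fragment over vehicle by unpaired t-test, based on global-median-normalised Spectronaut label-free quantities from proteins with ≥2 unique peptides.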

USP24 = USP24 (UniProt Q9UPU5)
Method in brief: as §1

USP25 = molecular target: T2, USP25 (UniProt Q9UHP3)
T2 sequence (whole entry): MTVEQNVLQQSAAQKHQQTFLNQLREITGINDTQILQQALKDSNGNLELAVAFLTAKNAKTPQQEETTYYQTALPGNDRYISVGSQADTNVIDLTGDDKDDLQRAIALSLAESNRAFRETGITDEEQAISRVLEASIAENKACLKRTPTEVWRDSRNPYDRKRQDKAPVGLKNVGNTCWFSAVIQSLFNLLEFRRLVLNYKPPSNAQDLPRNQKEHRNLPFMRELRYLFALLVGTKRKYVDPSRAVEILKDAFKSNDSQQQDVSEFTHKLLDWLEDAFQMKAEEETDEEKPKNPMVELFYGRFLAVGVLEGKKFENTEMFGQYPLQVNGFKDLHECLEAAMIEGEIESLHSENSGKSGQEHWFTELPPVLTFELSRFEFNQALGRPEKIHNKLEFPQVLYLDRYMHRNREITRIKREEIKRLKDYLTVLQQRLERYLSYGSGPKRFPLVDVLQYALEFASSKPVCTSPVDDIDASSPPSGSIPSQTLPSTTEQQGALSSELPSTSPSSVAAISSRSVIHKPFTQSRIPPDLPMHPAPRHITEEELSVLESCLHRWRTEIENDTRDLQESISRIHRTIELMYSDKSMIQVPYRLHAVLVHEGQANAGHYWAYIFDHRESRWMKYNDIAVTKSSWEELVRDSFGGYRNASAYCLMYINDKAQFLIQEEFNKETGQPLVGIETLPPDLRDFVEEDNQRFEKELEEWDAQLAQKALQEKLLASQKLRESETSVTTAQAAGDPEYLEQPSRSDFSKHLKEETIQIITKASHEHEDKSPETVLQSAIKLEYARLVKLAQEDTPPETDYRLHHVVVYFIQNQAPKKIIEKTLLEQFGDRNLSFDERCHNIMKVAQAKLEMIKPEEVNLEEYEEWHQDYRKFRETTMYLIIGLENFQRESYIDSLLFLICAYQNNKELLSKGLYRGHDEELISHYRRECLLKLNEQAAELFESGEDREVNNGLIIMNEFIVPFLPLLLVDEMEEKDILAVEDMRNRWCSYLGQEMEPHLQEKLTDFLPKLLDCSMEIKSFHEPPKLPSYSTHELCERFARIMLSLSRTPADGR
Method in brief: as §1

USP28 = molecular target: T3, USP28 (UniProt Q96RU2)
T3 sequence (whole entry): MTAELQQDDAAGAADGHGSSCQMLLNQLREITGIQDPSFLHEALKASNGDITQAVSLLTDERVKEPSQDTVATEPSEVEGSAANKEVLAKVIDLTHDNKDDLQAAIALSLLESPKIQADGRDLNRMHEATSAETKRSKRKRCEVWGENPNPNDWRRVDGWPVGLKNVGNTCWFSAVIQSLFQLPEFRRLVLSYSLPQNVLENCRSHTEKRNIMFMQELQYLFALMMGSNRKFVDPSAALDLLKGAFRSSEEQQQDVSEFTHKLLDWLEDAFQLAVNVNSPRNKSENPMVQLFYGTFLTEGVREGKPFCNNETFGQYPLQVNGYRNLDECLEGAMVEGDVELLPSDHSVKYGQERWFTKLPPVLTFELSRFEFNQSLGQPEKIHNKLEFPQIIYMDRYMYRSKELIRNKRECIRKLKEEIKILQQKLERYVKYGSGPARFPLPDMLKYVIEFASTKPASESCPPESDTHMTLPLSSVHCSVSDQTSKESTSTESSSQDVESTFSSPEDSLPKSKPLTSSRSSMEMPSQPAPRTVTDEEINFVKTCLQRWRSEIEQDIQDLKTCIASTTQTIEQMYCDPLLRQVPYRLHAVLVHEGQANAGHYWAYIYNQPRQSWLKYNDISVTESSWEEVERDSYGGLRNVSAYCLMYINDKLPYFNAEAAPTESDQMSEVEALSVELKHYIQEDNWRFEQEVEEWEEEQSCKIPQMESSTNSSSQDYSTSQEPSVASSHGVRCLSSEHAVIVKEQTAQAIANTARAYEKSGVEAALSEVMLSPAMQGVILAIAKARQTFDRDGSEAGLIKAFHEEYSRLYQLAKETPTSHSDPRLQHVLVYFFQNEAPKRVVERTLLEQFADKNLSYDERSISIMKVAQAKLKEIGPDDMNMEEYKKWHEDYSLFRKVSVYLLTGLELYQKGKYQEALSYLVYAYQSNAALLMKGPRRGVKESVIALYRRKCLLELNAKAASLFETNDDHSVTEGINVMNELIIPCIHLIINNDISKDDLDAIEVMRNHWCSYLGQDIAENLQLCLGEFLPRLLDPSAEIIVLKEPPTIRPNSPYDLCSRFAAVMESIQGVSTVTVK
Method in brief: as §1

Measured: log2 ratio of Biotin-Ahx-Ub-VS probe labelling

Sequence of USP24 (Q9UPU5 whole entry): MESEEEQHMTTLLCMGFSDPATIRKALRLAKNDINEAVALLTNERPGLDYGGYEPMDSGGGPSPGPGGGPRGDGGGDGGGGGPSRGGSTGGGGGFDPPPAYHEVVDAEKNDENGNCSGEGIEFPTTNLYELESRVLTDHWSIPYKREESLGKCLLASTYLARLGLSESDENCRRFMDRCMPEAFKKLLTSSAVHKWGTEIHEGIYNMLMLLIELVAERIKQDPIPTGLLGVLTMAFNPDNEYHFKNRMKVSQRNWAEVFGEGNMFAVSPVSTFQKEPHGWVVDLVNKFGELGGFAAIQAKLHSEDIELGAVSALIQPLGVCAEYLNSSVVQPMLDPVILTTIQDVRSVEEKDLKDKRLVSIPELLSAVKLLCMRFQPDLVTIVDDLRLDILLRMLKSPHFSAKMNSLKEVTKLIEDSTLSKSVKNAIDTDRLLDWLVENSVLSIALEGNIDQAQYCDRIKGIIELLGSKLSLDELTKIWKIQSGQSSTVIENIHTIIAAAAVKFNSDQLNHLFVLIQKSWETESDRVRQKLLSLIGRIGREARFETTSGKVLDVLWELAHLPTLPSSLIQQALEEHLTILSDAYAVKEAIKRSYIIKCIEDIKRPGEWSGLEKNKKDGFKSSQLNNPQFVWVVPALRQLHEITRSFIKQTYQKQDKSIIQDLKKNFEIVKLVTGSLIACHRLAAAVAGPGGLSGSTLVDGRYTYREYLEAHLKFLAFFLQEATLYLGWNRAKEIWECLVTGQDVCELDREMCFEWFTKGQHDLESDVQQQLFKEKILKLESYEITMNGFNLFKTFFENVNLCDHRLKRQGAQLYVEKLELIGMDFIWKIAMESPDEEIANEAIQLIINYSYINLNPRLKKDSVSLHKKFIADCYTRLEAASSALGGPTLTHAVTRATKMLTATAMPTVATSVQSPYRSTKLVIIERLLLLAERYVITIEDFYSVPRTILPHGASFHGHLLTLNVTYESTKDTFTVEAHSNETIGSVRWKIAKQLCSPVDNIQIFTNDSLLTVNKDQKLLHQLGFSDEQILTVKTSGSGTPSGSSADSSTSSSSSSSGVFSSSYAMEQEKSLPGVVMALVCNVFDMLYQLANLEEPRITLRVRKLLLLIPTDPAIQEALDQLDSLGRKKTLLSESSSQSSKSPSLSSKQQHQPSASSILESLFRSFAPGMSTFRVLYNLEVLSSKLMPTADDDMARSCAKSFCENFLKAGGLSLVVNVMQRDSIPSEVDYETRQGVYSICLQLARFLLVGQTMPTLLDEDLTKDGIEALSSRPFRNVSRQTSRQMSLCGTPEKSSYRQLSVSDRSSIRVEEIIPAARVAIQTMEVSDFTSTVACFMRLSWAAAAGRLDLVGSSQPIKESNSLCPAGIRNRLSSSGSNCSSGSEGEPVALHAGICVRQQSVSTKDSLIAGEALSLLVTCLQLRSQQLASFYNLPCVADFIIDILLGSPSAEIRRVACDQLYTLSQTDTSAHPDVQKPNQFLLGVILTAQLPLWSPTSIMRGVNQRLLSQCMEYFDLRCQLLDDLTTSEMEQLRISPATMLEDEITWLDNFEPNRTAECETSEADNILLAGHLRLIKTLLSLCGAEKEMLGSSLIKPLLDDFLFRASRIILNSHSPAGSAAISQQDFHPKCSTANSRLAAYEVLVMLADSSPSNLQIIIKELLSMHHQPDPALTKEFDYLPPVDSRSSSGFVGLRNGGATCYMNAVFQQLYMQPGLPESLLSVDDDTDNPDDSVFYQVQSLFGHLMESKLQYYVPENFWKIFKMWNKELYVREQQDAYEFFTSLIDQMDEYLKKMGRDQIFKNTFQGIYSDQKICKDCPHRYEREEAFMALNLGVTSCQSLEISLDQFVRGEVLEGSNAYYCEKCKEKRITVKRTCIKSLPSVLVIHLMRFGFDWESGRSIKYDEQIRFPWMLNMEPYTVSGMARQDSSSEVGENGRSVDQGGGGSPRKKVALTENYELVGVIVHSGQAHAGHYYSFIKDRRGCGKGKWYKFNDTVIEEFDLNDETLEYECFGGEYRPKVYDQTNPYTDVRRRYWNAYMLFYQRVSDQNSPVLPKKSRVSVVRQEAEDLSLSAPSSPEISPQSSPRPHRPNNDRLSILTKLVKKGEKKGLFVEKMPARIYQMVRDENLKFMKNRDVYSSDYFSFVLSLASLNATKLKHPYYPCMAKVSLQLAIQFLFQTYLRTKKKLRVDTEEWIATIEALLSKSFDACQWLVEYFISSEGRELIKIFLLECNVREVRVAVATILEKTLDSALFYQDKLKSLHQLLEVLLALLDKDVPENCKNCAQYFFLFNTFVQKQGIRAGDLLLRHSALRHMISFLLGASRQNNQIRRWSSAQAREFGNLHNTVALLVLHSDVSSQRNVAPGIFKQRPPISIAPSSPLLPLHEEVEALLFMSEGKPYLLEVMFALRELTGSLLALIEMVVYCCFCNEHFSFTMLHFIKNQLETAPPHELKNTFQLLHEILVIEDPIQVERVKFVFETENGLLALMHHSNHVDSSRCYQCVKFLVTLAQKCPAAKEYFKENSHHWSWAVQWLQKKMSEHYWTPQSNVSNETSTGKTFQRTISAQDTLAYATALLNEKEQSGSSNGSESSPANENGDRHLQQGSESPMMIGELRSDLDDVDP

O=C(CCl)N1CCCCC12CCOCC2
inactive: USP19 -0.481 | USP24 -0.606 | USP25 -0.341 | USP28 -0.65
